Screening results: PubChem BioAssay, several laboratories
GRIN3A LBD mod = modulates the human NR3A ligand-binding domain. NR3A LBD differential scanning fluorimetry, Tm shift; 0% = protein alone, 100% = glycine-bound protein. Tm shift relative to glycine control, % at 25 µM. 340,000 tested, 2.5% active. AID 1259313;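 active = melting temperature shift of at least 10% of the positive control shift, at one fixed dose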
ADAM17 inh = inhibits human ADAM17; inhibition, % at 6.95 µM; AID 720648; 370,000 tested, 0.83% active; recombinant ADAM17, EDANS/DABCYL FRET peptide cleavage;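 active = inhibition above the mean of compounds lying between control limits plus 3 SD, set per campaign, cut at about 8.5% in these data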;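 also: 0% = DMSO-only wells as the low control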
FAS-TE inh = blocks the thioesterase domain of human fatty acid synthase; P49327; recombinant FAS-TE, OMFH fluorogenic substrate, fluorescence endpoint; inhibition, % at 15 µM; 360,000 tested, 0.67% active; AID 602261;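 active = compounds whose normalised, plate-corrected inhibition of enzyme fluorescence in the single-dose primary screen is 50% or more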;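 also: 0% = DMSO with enzyme and 100% = substrate without enzyme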
ADAM10 inh = ADAM10 inhibition, QFRET primary screen; AID 720582; O14672; recombinant ADAM10, EDANS/DABCYL FRET peptide cleavage, 3 h; 370,000 tested, 0.62% active; inhibition, % at 7 µM;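 active = inhibition above a per-campaign cutoff equal to the mean of compounds falling between control-based bounds plus 3 SD, cut at about 20% in these data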;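 also: 0% = DMSO wells while the 100% control is not disclosed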
Target sequence (O14672 214-748 limits assumed): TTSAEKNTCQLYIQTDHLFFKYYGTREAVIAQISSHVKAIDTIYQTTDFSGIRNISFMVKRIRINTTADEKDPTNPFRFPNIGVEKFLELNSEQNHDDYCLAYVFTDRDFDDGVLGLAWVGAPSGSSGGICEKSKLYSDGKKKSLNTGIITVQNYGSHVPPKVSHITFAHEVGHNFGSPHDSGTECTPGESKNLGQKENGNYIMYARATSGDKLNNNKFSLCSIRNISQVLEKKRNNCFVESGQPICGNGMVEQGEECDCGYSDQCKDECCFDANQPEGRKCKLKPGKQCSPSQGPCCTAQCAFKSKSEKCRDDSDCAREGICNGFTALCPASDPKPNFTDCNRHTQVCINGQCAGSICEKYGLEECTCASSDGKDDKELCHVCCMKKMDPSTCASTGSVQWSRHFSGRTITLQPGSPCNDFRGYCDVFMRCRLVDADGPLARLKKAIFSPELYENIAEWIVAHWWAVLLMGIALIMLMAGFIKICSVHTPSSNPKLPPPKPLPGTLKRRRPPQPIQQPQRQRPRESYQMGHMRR
proKLK7 act = activators of human kallikrein-7 zymogen | 370,000 tested, 0.9% active | purified proKLK7, EDANS-DABCYL substrate fluorescence; 100% is mature enzyme control, 0% vehicle | activation, % at 7 µM | P49862;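 active = activation above the mean of all tested compounds plus 3 SD, computed per campaign excluding outliers beyond control limits, cut at about 13% in these data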
proKLK7 act conf = proKLK7 activation, confirmation; shares compounds with proKLK7 act; purified proKLK7, EDANS-DABCYL substrate fluorescence; scaled: vehicle 0, mature enzyme 100; activation, % at 7 µM; 3,200 tested, 68% active;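 active = activation, as change over the incubation, above the mean of all tested compounds plus 3 SD, cut at about 13% in these data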
EDANS-DABCYL int = optically interferes with EDANS-DABCYL signal, flagging KLK7 hits. shares compounds with proKLK7 act. EDANS-DABCYL substrate fluorescence interference, no enzyme, 4 h; solvent 0%, active enzyme control 100%. activation, % at 7 µM. 3,200 tested, 80% active;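 active = activation above the all-compound mean plus 3 SD, ignoring values outside control-based bounds, cut at about 4.8% in these data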;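 also: value is the 4 h activation minus the activation read at time zero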
K7 EDANS ctr = optically interferes with EDANS-DABCYL fluorescence, kallikrein-7 activator counter-screen; EDANS-DABCYL peptide fluorescence interference, no enzyme; EC50, µM; 250 tested, 20% active; shares compounds with proKLK7 act;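 active = compounds that raise the fluorescence signal in this interference counterscreen, with EC50 at or below 10 µM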;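 also: intact quenched peptide substrate alone read at 355 nm excitation and 520 nm emission; signal is fluorescence gain from T0 to T4 after four hours at room temperature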
Numbers without * were called inactive; i = inactive; x = no result shown. A selection: hits, their analogues and other compounds. The true share with any hit is near 4.6%.

SMILES	GRIN3A LBD mod	ADAM17 inh	FAS-TE inh	ADAM10 inh	proKLK7 act	proKLK7 act conf	EDANS-DABCYL int	others
COC(=O)[C@]12CCCCC=C1N(Cc1ccc(OC)cc1)C(=O)[C@@H]2CC(=O)NCc1ccc(C)o1	x	-2	x	3	-1	x	x
COc1cccc(-c2cc(C(F)(F)F)c(C#N)c(=O)[nH]2)c1	-13	i	-6	i	17*	40*	51*
COC(=O)[C@H](CC(C)C)N(Cc1cn(Cc2ccc(C)cc2)nn1)S(=O)(=O)c1ccccc1Br	x	5	x	11	1	x	x
C[C@]12c3[nH]c4cc(-c5ccco5)ccc4c3CCN1C(=O)[C@@H](CC(=O)NCCCn1ccnc1)C[C@@H]2C(=O)N1CCCCC1	-1	-55	-14	-209	105*	40*	61*
CCN(CC)C(=O)CC[C@@H]1CC[C@]2(CCCN(Cc3ccncc3)C2)O1	x	-2	x	-4	0	x	x
CC1CN(C(=O)c2cc3c(=O)n4ccccc4nc3n2C)CC(C)O1 (stereo unspecified)	0	i	-7	i	79*	75*	71*
CCOC(=O)CC(=O)Nc1cc2ccc(OC)c(OC)c2cc1C(=O)OCC	x	-61	-8	-227	16*	-24	-25
CN(C)CCNS(=O)(=O)c1ccc2c3c(cccc13)C(=O)N2	-3	-422	-5	i	155*	68*	57*	K7 EDANS ctr=2.1*
COP(=O)(O)C[C@@H]1CCc2cc(C)cc([C@H](CC(C)C)NC(=O)OCc3ccccc3)c2O1	x	-25	x	-75	2	x	x
CCn1c(C)cs/c1=N\S(=O)(=O)c1ccccc1	-1	2	-5	-2	0	x	x
COc1ccc2cc(C(=O)C3CCCN(Cc4ccccn4)C3)ccc2c1 (stereo unspecified)	-2	-270	3	i	39*	-6	1
O=C(CN1C(=O)CCSc2ccccc21)Nc1ccc(Cl)cc1	x	-3	x	-4	1	x	x
CNC(=S)NNC(=O)c1cccn(Cc2ccc(Cl)cc2Cl)c1=O	x	-46	x	-243	15*	30*	42*
COCCCN1C(=O)C(CC(=O)NC2CCCCC2)CC(C(=O)N2CCCCCC2)=C1C (stereo unspecified)	x	-1	-4	7	83*	0	-1
CCCCn1c(N)c(N(CCC(C)C)C(=O)COC(=O)c2ccccc2)c(=O)[nH]c1=O	1	-1	-3	-9	0	x	x
CC[C@]12c3[nH]c4cc(-c5ccco5)ccc4c3CCN1C(=O)[C@@H](CC(=O)NCc1ccco1)C[C@@H]2C(=O)N1CCN(C(=O)C2CC2)CC1	-1	-290	-7	i	100*	67*	93*
O=C(C1CCC(Cn2c(=O)[nH]c3ccccc3c2=O)CC1)N1CCN(c2ccccc2)CC1 (stereo unspecified)	1	1	-3	-2	0	x	x
Cc1cc(C)c2cc3c(ccn3C3OC[C@H](O)[C@H](O)[C@H]3O)cc2n1 (stereo partly specified)	-1	-11	-1	-43	23*	48*	47*
CC1=CC2(C(Cc3ccccc3)N(CC3CC3)C(=NC(=O)c3ccccc3)N2C(=O)OCc2ccccc2)n2c(=O)n(-c3ccccc3)c(=O)n2C1 (stereo unspecified)	x	8	x	10	-1	x	x
Cn1c(SCC(=O)Nc2ccc(NC(=O)c3cccs3)cc2)nnc1-c1ccncc1	-17	-3	0	6	51*	1	0
COc1ccc(/C=C/S(=O)(=O)NCCc2ccccc2)c(CNC(=O)OC(C)(C)C)c1	x	2	x	9	0	x	x
COc1cc2c(cc1NC(=O)CSc1nnc(-c3cccc(Cl)c3)n1-c1ccccc1)oc1ccccc12	x	-2	x	-13	-1	x	x
COC1=CC(=O)c2nc(Cl)ccc2C1=O	x	1	-27	-1	92*	161*	161*
Cc1ccccc1CN1CCCCC(NC(=O)c2ccccc2F)C1=O (stereo unspecified)	x	-7	x	-3	0	x	x
O=C(N/N=C/c1ccco1)c1cc([N+](=O)[O-])cc([N+](=O)[O-])c1	-5	2	4	7	0	x	x
SMILES	GRIN3A LBD mod	ADAM17 inh	FAS-TE inh	ADAM10 inh	proKLK7 act	proKLK7 act conf	EDANS-DABCYL int	others
CCc1nc(SCC(=O)N2CCc3cc(OC)c(OC)cc3C2)c(C#N)cc1C	0	-18	3	-44	13*	1	0
Cc1cc(C)nc(NC(=O)C(c2ccccc2)c2ccccc2)c1	3	6	18	10	0	x	x
CCc1cc2c(=O)nc3n(c2s1)Cc1ccccc1/C3=C(/O)c1ccccc1Cl	-4	-7	14	-11	13*	16*	23*
CC(C)(C)S(=O)(=O)N1C[C@H]2CC(=O)C(CCO)=C2[C@@H]1CCO	x	0	x	3	0	x	x
c1ccc(C2Nc3ccccc3-c3nc4ccccc4n32)cc1 (stereo unspecified)	-16	i	8	i	66*	3	5.4*
C=CCOC(=O)N1CCN(C(=O)c2ccc3nc(C)n(C4CCCC4)c3c2)CC1	x	1	x	1	0	x	x
CC(C)C(NC(=O)[C@H](Cc1ccccc1)NC(=O)OCc1ccccc1)P(=O)(O)OC(Cc1ccccc1)C(=O)O (stereo partly specified)	x	-8	x	-4	x	x	x
Cn1c(=O)c2cc(NC(=O)OCCF)ccc2n1Cc1cccc(C(F)(F)F)c1	x	i	-2	i	13*	9	5.7*
Cc1nc2ccc(C(=O)N3CCN(C(=O)C(Cl)Cl)CC3)cc2n1C1CCCC1	x	-4	x	-2	0	x	x
O=C(CN1C(=O)NC(Cc2c[nH]c3ccccc23)C1=O)Nc1cccc(S(=O)(=O)N2CCCC2)c1 (stereo unspecified)	-4	2	5	4	1	x	x
CCn1cc(C2C(C(=O)Nc3cc(C)ccn3)=C(C)NC3=C2C(=O)CC(C)(C)C3)c(C)n1 (stereo unspecified)	-2	-214	-8	i	20*	8	15*
C#CC1(O)C2C=C(OC)C(=O)C1C(c1ccccc1)C2C (stereo unspecified)	x	-4	x	-4	0	x	x
CCOc1cc(/C=N/NC(=O)C(=O)N/N=C/c2ccc(O)c(OCC)c2)ccc1O	8	-6	-8	-3	16*	-21	-8
Cc1cc(C)cc(OC(C)CCN2CCC(C(O)(c3ccccc3)c3ccccc3)CC2)c1 (stereo unspecified)	x	2	x	4	0	x	x
CCc1nc(CN2CCCC(C(=O)c3ccc4c5c(cccc35)CC4)C2)c(C)[nH]1 (stereo unspecified)	-1	-140	-1	-467	15*	-4	0
COC(=O)CC(=O)CSc1nc(C)cc(C)c1C#N	-1	-15	6	-56	20*	93*	91*
N#Cc1c(N)n(-c2ccc(N)cc2)c2nc3ccccc3nc12	0	-3	0	-11	0	x	x
Cc1cc(=O)oc2c(CN3CCCCC3)c(O)c(Cl)cc12	1	i	-4	i	61*	61*	60*
CN1CCCN(S(=O)(=O)c2ccc3c(c2)CCC(=O)N3)CC1	x	-3	x	-8	0	x	x
O=C(NC(Cc1ccccc1)c1nc2ccccc2[nH]1)c1ccc(Cl)c([N+](=O)[O-])c1 (stereo unspecified)	7	-1	26	7	0	x	x
O=C(Nc1nccs1)c1ccc(N2CCOCC2)c([N+](=O)[O-])c1	2	6	-4	0	13*	1	0
